Source: the supplement of paper PMC10849652
Of roughly 7,900 targets only a part is listed; those with a hit were picked by preference. About 0.6% of all pairs of compound and target were hits. Unmarked numbers belong to inactive results.

Columns and labels:
Test in all cases: log2 fold change, soluble protein after heating vs DMSO (PISA); higher = thermal stabilisation; K562 cells, 10 uM, 30 min; active = over 0.2 and 3.5 SD of the protein, either way, in both replicates (recomputed)
erlotinib = compound: C#Cc1cccc(Nc2ncnc3cc(OCCOC)c(OCCOC)cc23)c1 [erlotinib]
Summary of the method: (§1)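 K562 cells at 2×10^6 cells/mL were given 10 μM compound for 30 min. Aliquots then went through 3 min of heating across 48°C-58°C, were pooled, and were extracted in PBS with 0.5% NP-40 at 4°C, and the supernatant after 21,000xg for 90 min was quantified by TMTpro 16plex LC-MS/MS with channel sums equalised. Thermal stability relative to control samples, from duplicates, is given as log2 fold change.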

[1] = compound: C/C(=N\NC(=O)C1=CC(=CC=C1)S(=O)(=O)N2CCOCC2)/C3=C(C=CC(=C3)Cl)O
Summary of the method: as §1

[2] = compound: C1=CC(=C(C=C1Cl)C2=NC3=NC=CN=C3C(=N2)NC4=CC=NC=C4)F
Summary of the method: as §1

[3] = compound: C1=CC(=CC=C1C2=NC3=C(N2)C=C(C=C3)C(=O)N)OC4=CC=C(C=C4)Cl
Summary of the method: as §1

[4] = compound: C1=CC2=C(C=CC(=C2)/C=C\3/C(=O)NC(=NCC4=CC=CS4)S3)N=C1
Summary of the method: as §1

[5] = compound: C1=CC2=NC=CN=C2C=C1/C=C/3\C(=O)NC(=O)S3
Summary of the method: as §1

[6] = compound: C1=CC=C(C=C1)C2=NC(=C(N2)C3=CC=NC=C3)C4=CC(=C(C=C4)Cl)O
Summary of the method: as §1

[7] = compound: C1=CC=C2C(=C1)C3=NNC4=CC=CC(=C43)C2=O
Summary of the method: as §1

[8] = compound: C1CCN(C1)C(=O)NC2=CC=CC(=C2)NC3=NC=C(C(=N3)NCCC4=CN=CN4)Br
Summary of the method: as §1

[9] = compound: C1CN(CCC1(CC2=CC=C(C=C2)Cl)N)C3=NC=NC4=C3C=CN4
Summary of the method: as §1

IRAK-1-4 Inhibitor I = compound: C1COCCN1CCN2C3=CC=CC=C3N=C2NC(=O)C4=CC(=CC=C4)[N+](=O)[O-] [IRAK-1-4 Inhibitor I]
Summary of the method: as §1

ibrutinib = compound: C=CC(=O)N1CCC[C@@H](n2nc(-c3ccc(Oc4ccccc4)cc3)c3c(N)ncnc32)C1 [ibrutinib]
Summary of the method: as §1

[10] = compound: CC(=O)c1cnc2ccc(-c3cc(Cl)c(O)c(Cl)c3)nc2c1N[C@H]1CC[C@H](CN(C)C)CC1
Summary of the method: as §1

ralimetinib = compound: CC(C)(C)Cn1c(N)nc2ccc(-c3[nH]c(C(C)(C)C)nc3-c3ccc(F)cc3)nc21 [ralimetinib]
Summary of the method: as §1

[11] = compound: CC(C)(O)CC(=O)NCCn1ccc2ncnc(Nc3ccc(Oc4cccc(C(F)(F)F)c4)c(Cl)c3)c21
Summary of the method: as §1

[12] = compound: CC(C)C1=C2N=C(C=C(N2N=C1)NCC3=CC=CC=C3)NCCCCCCN
Summary of the method: as §1

[13] = compound: CC(C)C[C@@H](C=O)NC(=O)[C@H](CC(C)C)NC(=O)[C@H](CC(C)C)NC(=O)OCc1ccccc1
Summary of the method: as §1

pinometostat = compound: CC(C)N(C[C@H]1O[C@@H](n2cnc3c(N)ncnc32)[C@H](O)[C@@H]1O)[C@H]1C[C@@H](CCc2nc3cc(C(C)(C)C)ccc3[nH]2)C1 [pinometostat]
Summary of the method: as §1

[14] = compound: CC1=C(C(CC(=O)N1)C2=CC=C(C=C2)C(F)(F)F)C(=O)NC3=C(C=C4C(=C3)C=NN4)F
Summary of the method: as §1

[15] = compound: CC1=C(C2=C(C=C1)C(=O)C3=CC=CC=C3N2CCCN)C
Summary of the method: as §1

Sequence of UniProt Q8TD22 (Q8TD22 whole entry, looked up): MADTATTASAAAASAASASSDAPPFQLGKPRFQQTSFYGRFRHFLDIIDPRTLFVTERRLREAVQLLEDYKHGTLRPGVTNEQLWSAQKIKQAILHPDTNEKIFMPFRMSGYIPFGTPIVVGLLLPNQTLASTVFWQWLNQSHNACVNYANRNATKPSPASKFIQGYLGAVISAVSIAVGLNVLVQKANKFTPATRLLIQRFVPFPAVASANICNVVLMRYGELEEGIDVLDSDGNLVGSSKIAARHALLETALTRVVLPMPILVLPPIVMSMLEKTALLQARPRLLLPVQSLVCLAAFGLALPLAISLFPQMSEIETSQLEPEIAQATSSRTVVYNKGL
Sequence of UniProt Q15418 (Q15418 whole entry, looked up): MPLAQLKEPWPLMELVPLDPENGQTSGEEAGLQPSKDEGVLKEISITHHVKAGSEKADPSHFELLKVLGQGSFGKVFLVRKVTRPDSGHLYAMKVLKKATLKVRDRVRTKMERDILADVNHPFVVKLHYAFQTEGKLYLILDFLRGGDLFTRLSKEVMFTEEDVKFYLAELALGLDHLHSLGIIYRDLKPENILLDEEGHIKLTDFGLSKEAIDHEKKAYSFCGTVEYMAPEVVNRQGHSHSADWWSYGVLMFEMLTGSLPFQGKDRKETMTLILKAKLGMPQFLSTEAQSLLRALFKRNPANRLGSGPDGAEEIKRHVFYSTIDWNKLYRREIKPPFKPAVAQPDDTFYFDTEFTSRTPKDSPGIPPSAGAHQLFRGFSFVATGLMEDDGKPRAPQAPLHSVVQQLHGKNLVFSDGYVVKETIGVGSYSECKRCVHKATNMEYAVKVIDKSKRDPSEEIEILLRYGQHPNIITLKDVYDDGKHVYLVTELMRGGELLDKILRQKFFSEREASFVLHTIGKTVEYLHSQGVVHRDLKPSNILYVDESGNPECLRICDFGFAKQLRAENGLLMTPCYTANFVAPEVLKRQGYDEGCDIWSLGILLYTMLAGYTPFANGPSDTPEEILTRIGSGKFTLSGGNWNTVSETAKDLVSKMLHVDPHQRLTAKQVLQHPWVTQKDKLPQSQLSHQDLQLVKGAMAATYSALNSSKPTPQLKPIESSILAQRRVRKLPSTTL
Sequence of UniProt Q9BWF3 (Q9BWF3 whole entry, looked up): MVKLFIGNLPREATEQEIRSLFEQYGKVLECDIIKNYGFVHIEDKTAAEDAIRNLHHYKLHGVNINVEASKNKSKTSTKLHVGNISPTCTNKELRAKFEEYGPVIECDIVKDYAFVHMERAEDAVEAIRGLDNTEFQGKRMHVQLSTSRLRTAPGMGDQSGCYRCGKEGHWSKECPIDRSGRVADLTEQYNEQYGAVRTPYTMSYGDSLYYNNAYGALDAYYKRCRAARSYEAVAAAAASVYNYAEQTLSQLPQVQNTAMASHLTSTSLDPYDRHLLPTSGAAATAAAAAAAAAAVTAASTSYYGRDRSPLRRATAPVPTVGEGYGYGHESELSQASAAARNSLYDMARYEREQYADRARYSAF
Sequence of UniProt Q9NPQ8 (Q9NPQ8 whole entry, looked up): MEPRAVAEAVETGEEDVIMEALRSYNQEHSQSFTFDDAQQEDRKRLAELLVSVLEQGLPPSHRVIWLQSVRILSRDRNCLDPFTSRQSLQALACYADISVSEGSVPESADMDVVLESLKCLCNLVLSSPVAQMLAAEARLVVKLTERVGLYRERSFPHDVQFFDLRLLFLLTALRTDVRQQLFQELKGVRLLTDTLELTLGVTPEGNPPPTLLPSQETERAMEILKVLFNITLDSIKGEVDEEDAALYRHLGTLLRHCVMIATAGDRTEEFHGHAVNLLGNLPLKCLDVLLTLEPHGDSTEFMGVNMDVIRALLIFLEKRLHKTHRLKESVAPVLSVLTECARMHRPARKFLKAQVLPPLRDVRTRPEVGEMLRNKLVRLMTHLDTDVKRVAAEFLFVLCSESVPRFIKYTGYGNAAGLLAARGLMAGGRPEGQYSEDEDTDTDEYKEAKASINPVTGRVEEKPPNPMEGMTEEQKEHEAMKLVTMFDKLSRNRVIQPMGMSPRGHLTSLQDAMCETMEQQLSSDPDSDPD
Sequence of UniProt Q9P2N5 (Q9P2N5 whole entry, looked up): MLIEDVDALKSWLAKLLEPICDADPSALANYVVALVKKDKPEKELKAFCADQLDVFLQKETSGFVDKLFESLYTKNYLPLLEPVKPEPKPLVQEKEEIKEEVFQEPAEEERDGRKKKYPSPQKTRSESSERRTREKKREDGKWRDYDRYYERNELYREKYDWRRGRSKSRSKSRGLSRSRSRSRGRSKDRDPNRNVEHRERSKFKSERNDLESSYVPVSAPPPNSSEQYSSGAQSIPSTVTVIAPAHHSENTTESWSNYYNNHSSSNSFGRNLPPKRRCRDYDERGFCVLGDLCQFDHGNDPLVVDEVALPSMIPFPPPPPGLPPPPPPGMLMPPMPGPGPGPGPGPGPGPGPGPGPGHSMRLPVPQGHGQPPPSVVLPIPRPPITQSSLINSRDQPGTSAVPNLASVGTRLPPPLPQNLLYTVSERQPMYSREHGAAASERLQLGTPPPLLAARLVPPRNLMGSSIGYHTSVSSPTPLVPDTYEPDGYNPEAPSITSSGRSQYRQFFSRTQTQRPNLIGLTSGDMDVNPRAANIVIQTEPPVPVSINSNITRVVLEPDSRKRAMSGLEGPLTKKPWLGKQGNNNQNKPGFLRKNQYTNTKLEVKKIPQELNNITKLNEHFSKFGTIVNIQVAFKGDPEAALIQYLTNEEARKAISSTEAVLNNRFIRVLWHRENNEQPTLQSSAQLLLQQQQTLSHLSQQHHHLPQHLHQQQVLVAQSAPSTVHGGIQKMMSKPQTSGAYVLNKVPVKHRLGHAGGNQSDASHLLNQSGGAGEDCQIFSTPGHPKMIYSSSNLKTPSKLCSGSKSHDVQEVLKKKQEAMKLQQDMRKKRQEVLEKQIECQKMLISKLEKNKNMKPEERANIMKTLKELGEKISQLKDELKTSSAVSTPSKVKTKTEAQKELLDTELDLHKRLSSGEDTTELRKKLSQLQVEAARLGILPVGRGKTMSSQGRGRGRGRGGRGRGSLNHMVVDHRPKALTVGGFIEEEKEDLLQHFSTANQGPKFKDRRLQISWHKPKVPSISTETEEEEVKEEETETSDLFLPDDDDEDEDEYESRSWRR
Sequence of UniProt Q96DM3 (Q96DM3 whole entry, looked up): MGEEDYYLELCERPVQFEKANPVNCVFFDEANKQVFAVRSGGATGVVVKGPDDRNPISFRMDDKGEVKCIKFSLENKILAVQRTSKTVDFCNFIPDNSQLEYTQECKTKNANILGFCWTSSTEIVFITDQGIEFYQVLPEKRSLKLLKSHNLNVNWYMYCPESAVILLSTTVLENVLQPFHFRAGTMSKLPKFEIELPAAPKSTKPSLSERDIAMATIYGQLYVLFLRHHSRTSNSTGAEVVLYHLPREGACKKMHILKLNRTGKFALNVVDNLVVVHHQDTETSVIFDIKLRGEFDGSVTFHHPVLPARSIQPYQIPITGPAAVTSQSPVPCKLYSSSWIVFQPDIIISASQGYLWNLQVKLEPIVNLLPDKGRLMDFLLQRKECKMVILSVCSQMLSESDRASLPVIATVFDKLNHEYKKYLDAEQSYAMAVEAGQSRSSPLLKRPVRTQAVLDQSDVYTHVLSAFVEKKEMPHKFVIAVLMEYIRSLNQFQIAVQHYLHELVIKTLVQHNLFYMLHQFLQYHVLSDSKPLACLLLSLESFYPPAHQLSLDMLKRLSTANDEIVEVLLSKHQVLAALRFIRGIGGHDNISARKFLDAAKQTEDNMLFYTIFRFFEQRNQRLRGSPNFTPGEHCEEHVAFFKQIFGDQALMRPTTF
Sequence of UniProt P05543 (P05543 whole entry, looked up): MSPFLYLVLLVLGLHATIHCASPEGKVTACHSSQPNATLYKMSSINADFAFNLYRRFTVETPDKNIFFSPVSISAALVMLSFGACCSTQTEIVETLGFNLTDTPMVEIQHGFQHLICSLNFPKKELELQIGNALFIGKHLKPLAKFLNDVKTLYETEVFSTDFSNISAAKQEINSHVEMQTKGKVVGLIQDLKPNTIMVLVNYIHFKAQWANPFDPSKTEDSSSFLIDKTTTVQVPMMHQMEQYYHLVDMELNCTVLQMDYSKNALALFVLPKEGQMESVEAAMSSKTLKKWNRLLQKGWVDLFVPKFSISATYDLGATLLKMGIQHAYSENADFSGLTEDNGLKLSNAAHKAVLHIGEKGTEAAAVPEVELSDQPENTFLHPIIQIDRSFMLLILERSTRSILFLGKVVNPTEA
Sequence of UniProt Q7L4I2 (Q7L4I2 whole entry, looked up): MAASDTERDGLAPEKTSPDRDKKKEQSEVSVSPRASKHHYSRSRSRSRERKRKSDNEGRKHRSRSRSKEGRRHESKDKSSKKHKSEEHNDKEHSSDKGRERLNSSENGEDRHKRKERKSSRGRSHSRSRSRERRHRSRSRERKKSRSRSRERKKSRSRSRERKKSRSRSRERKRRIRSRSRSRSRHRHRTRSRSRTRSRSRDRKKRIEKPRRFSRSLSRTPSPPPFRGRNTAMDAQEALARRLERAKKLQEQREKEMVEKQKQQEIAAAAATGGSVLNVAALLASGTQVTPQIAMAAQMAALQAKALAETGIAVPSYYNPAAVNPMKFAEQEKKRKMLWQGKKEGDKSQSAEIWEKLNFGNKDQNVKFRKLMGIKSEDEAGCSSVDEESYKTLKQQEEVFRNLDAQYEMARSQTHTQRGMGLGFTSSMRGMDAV
Sequence of UniProt Q9NSI8 (Q9NSI8 whole entry, looked up): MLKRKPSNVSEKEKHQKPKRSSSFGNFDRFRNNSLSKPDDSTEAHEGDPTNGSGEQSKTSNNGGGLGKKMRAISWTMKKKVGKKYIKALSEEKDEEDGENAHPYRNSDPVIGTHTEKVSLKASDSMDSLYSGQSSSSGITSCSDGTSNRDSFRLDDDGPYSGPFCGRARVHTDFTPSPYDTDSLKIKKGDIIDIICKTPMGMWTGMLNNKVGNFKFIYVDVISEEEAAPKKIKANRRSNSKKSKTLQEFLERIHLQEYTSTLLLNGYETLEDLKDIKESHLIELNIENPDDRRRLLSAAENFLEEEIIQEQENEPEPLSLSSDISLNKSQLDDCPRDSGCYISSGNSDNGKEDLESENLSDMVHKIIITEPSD

Target	log2 fold change (erlotinib)	log2 fold change [1]	log2 fold change [2]	log2 fold change [3]	log2 fold change [4]	log2 fold change [5]	log2 fold change [6]	log2 fold change [7]	log2 fold change [8]	log2 fold change [9]	log2 fold change (IRAK-1-4 Inhibitor I)	log2 fold change (ibrutinib)	log2 fold change [10]	log2 fold change (ralimetinib)	log2 fold change [11]	log2 fold change [12]	log2 fold change [13]	log2 fold change (pinometostat)	log2 fold change [14]	log2 fold change [15]
SFXN5 (UniProt Q8TD22)	-0.077	0.09	-0.02	0.082	-0.003	0.023	0.081	-0.001	-0.066	-0.045	0.225	-0.048	-0.013	-0.001	-0.175	-0.083	0.187	0.03	0.008	0.09
RBM27 (UniProt Q9P2N5)	0.034	0.079	0.003	0.022	-0.039	-0.01	-0.067	0.022	-0.061	-0.128	-0.123	0.023	-0.338 (active)	-0.045	-0.063	-0.479 (active)	0.042	0.028	0.088	0.05
RMC1 (UniProt Q96DM3)	0.028	0.124	0.048	0.04	0.027	-0.038	0.011	-0.055	0.048	-0.038	0.038	0.03	-0.026	-0.025	-0.002	-0.209	0.011	-0.015	0.028	0.039
RPS6KA1 isoform 2 (UniProt Q15418)	-0.032	0.104	-0.082	0.107	0.034	0.039	-0.135	-0.377 (active)	-0.093	0.023	-0.013	-0.062	-0.167	-0.429 (active)	-0.092	-0.164	0.059	-0.006	0.017	0.018
RAVER1 (UniProt E9PAU2)	0.218	0.403	0.042	0.009	0.002	-0.06	0.257	-0.084	-0.05	-0.011	-0.062	0.033	-0.308	0.082	-0.263	-0.409	-0.042	0.052	0.016	-0.694
SAMSN1 isoform 3 (UniProt Q9NSI8)	0.027	0.012	-0.006	0.001	0.037	0.021	-0.009	-0.022	0.007	-0.114	0.028	-0.021	-0.125	-0.016	-0.034	-0.095	0.041	0.014	0.023	0.008
RBM4 (UniProt Q9BWF3)	0.02	0	-0.102	0.011	-0.012	0.054	-0.041	-0.035	0.012	-0.009	-0.038	-0.023	-0.083	0.099	0.019	-0.136	0.074	0.076	0.007	-0.027
RSF1 (UniProt Q96T23)	0.034	0.152	0.031	0.126	0.039	0.012	0.089	-0.057	0.01	0.006	-0.188	-0.054	0.043	0.019	-0.175	-0.114	-0.058	-0.123	0.028	-1.48 (active)
RIC8A isoform 3 (UniProt Q9NPQ8)	0.063	0.114	0	-0.031	0.114	-0.052	0.005	-0.021	-0.071	-0.057	-0.073	-0.051	-0.193	0.06	-0.052	-0.354	0.066	0.166	-0.005	-0.132
SERPINA7 (UniProt P05543)	-0.118	-0.1	-0.024	0.091	0.15	-0.111	-0.004	-0.072	0.164	0.272	0.095	0.229	0.227	-0.062	0.314	0.066	0.043	0	0.077	-0.245
RSRC2 (UniProt Q7L4I2)	0.023	-0.01	-0.009	-0.012	-0.05	0.018	0.019	-0.032	0	0.012	0.03	-0.035	-0.284 (active)	0.012	-0.033	-0.013	-0.026	-0.019	0.028	0.016
RBM12 (UniProt Q9NTZ6)	0.092	0.187	0.123	-0.022	0.117	-0.003	-0.008	0.011	-0.046	0.006	-0.042	-0.018	-0.135	-0.037	-0.145	-0.237	0.009	-0.043	0.012	-0.007
RPS21 (UniProt P63220)	-0.045	-0.062	-0.071	0.017	-0.056	0.079	-0.066	-0.027	0.033	0.017	-0.004	-0.035	0.055	-0.014	0.069	0.056	0.075	-0.022	0.014	-0.02
RPS16 (UniProt P62249)	-0.166	-0.108	-0.258	0.049	-0.075	-0.043	-0.049	0.002	0.025	-0.2	-0.137	0.036	0.054	0.032	0.011	-0.02	0.035	0.102	0.057	-0.6 (active)
RPS25 (UniProt P62851)	-0.083	-0.071	-0.276	0.077	-0.075	-0.091	-0.067	0.033	0.061	-0.141	-0.08	0.01	0.069	0.073	0.033	-0.028	0.054	0.184	0.006	-0.533 (active)
SEC24A (UniProt O95486)	0.084	0.097	0.031	-0.018	0.033	-0.022	0.036	0.022	-0.026	0.011	-0.038	-0.017	-0.013	0.018	-0.066	-0.057	-0.005	0.005	0.009	0.019
